# eIF4H FP inh = inhibitors of RNA binding by human eIF4H | actives 0.94% (n = 290,000) | inhibition, % at 35 µM | eIF4H fluorescence polarization binding assay | Q15056;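 further: calls also rest on retests at 20 µM and on dose response follow-up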
# PABP1 MLLE inh = blocks PAM2 peptide binding to the PABP1 MLLE domain. inhibition, % at 20 µM. AID 588489. actives 0.36% (n = 360,000). GST-MLLE / FITC-PAM2 fluorescence polarization; in the data active means inhibition above about 35%, passing the limit was not always enough;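 further: plate controls were DMSO wells with GST-MLLE for no effect and wells lacking GST-MLLE protein for full effect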
# Target sequence (P11940 whole entry, looked up, the tested form may be a part): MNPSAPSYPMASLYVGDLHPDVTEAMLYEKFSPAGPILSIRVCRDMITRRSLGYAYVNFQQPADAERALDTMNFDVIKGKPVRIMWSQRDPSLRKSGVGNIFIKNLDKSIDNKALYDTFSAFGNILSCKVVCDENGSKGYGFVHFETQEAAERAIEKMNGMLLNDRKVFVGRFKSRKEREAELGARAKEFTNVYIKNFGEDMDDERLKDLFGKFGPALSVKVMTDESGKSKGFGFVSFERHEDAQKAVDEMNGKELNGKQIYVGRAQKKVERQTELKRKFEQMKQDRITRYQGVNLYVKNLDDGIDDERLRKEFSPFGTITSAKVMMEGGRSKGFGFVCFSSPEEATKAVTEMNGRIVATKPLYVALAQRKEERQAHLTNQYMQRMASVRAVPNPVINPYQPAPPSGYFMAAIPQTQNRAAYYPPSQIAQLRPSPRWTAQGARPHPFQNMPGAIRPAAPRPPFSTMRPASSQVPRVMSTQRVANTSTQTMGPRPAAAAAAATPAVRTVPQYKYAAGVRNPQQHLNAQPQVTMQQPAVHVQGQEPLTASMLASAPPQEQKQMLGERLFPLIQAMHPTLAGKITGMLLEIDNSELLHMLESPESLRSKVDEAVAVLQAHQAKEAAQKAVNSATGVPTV
# Efa HMGR inh = blocks class II HMG-CoA reductase of Enterococcus faecalis; purified E. faecalis HMGR, NADPH absorbance 340 nm kinetic; AID 1066; inhibition, % at 10 µM; actives 0.41% (n = 190,000);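 active means inhibition above a set limit, the median over all tested compounds plus 3 SD, cut at about 9.5% in these data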;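 further: enzyme runs in reverse so mevalonate oxidation gives rising NADPH absorbance; 0% = complete reaction with DMSO and 100% = background rate lacking mevalonate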
# PHOSPHO1 inh = inhibitors of human PHOSPHO1 phosphatase | actives 1.1% (n = 290,000) | AID 1565 | inhibition, % at 13.3 µM | Q8TCT1 | recombinant PHOSPHO1, absorbance phosphatase assay; in the data active means inhibition above about 60%
# PABP FP inh = PABP-poly(A) binding inhibition. P11940. PABP-poly(A) RNA binding, fluorescence polarization. calls only at 35 µM. actives 1% (n = 290,000). AID 2014;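 further: calls also rest on retests at 20 µM and on dose response follow-up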
# * marks the source's active call; other numbers are inactive results; i = inactive; x = no result shown; + = active, no number. Most compounds without a hit are left out; they make up all but 2.4% or so of the library. Unless noted, how the calls were made is not given here.
SMILES,eIF4H FP inh,PABP1 MLLE inh,Efa HMGR inh,PHOSPHO1 inh,PABP FP inh
CC1(C)Cc2c(c(N3CCCC3)[nH]c(=S)c2C#N)CO1,-3.5,x,1.4,66.6*,i
O=C(O)c1ccc(/C=N/n2cc(-c3ccccc3)[nH]c2=S)cc1,14.1,22.8,x,97.3*,i
Cc1ccc(C)c(OCCNc2ncccc2[N+](=O)[O-])c1,-7.9,-13.2,x,13.8,i
COc1ccc(NCc2cc(=O)oc3cc(NC(C)=O)ccc23)cc1,3.8,-3.9,x,2.8,i
O=C(NCC(c1ccco1)N1CCCC1)c1sc2ccccc2c1Cl (stereo not given),84.7*,-5.9,x,27.6,+
CCCn1nc(C(=O)OCC(=O)Nc2cccc(OC)c2)c2ccccc2c1=O,-0.8,0.3,2.8,38.9,i
Cc1ccc(NC(=O)c2cncc(Br)c2)nc1,-0.2,-6.0,x,38.1,i
COc1ccc(/C=c2\sc3nc(-c4ccccc4OC)nn3c2=O)c(OC)c1,-1.3,51.4*,0.7,39.9,i
CC(=O)Nc1ccc(C(=S)NCC2(N(C)C)CCCCC2)cc1,+,12.6,-4.7,4.2,+
O=C(O)CCC(=O)Nc1ccccc1N1CCOCC1,14.1*,1.0,-4.7,10.1,+
O=C(COC(=O)CCc1nc2ccccc2c(=O)[nH]1)Nc1ccc(Cl)cn1,12.7,-24.2,x,74.5*,i
O=C(CCCSc1ccccc1)Nc1nc(-c2ccco2)c(-c2ccco2)s1,96.2*,-4.6,-1.3,-4.9,i
Cc1nc2nc(SCC(N)=O)[nH]c2cc1Br,-1.5,-60.7,-1.9,18.9,i
CC(C)[C@H](NC(=O)C1CCN(C(=O)[C@H](Cc2ccccc2)NC(=O)OC(C)(C)C)CC1)C(=O)O,-4.2,-2.8,x,60.6*,i
CCOc1ccccc1CN1CCN(Cc2csc(C(C)=O)c2)CC1CCO (stereo not given),-2.3,-3.2,-2.5,-3.4,i
O=C(CCc1cccc(Cl)c1)N1CCCC(Nc2ccccc2)C1 (stereo not given),-8.0,4.3,x,26.3,i
COC(=O)c1ccc(C(=S)NCC2(N(C)C)CCCCC2)cc1,-4.7,16.9,x,15.0,i
COc1ccc(C)cc1NC(=O)CSc1nnc(COc2ccc(Cl)cc2)n1Cc1ccco1,-5.4,-13.9,1.1,22.8,i
Cc1nn(CSc2c(F)c(F)c(F)c(F)c2F)c(C)c1[N+](=O)[O-],x,-6.0,x,x,x
CCOC(=O)N1CCN(C(=O)CSc2ccc(-c3cccc(OC)c3)nn2)CC1,12.5,11.2,-3.1,0.6,i
COc1ccc(CCc2nnc(CCC(=O)N(C)Cc3ccncc3C)o2)cc1,7.8,-17.4,-0.1,64.2*,i
CC(=O)Nc1cccc(-c2ccnc3c2CC(C(=O)NCc2ccc(N4CCN(C)CC4)cc2)O3)c1 (stereo not given),x,-0.8,x,x,x
COc1ccc(C(=O)CCN2CCC(C)CC2)cc1,-10.2,43.6*,x,5.2,i
CN(C)C(CNC(=O)CCOc1ccccc1)c1ccco1 (stereo not given),100.8,-10.5,21.2*,15.0,i
Cc1c(C(=O)OCC2CCCO2)[nH]c2c1C(=O)CC(c1ccco1)C2 (stereo not given),90.1*,-0.1,-0.3,31.4,+
SMILES,eIF4H FP inh,PABP1 MLLE inh,Efa HMGR inh,PHOSPHO1 inh,PABP FP inh
CCOC(=O)c1ccc2c(c1)n(CCO)c(C)[n+]2CC,x,-123.3,-5.5,89.5*,x
CCN(CC)c1ccc(C2C(C(=O)OCCOC(C)C)=C(C)NC3=C2C(=O)CCC3)cc1 (stereo not given),-4.6,4.7,3.0,6.2,i
O=C(NCCn1cccn1)C1CCC(=O)N(CCc2ccc(Cl)cc2)C1 (stereo not given),-3.4,1.8,x,31.5,i
CC(=O)c1c(C)oc2c1cc(O)c1ccccc12,-7.0,1.3,x,-1.5,i
CC(C)CNC(=S)NNC(=O)c1ccc(OC(F)F)cc1,1.6,-14.9,4.0,93.8*,i
CCCOC1CCCN(Cc2nc(-c3ccc(C(=O)OC)cc3)no2)C1 (stereo not given),3.2,-8.2,x,2.6,i
O=c1[nH]c(=S)[nH]c2c1C(c1ccc(F)cc1)OC(C1CCCCC1)C2 (stereo not given),x,19.6,x,x,x
Cc1cc(NC(=O)COC(=O)CCS(=O)(=O)c2cc(Cl)ccc2Cl)no1,-13.0,-3.7,x,15.0,i
O=C(CCN1C(=O)/C(=C\C=C\c2ccccc2)SC1=S)Nc1cccc(C(=O)O)c1,88.2*,-7.0,x,16.2,+
CCN(CC)c1ccc(NC(=O)CSc2nc(C)cc(=O)[nH]2)cc1,-7.5,10.0,2.1,4.7,i
O=C(NCc1ccccc1)c1ccc2nccnc2c1,-8.1,-13.8,-3.5,1.9,i
c1ccc(C[n+]2csc3ccccc32)cc1,-12.4,43.0*,-4.9,56.5,i
Cc1ccc(OCc2nnc(SCC(=O)O)n2-c2ccccc2)cc1,x,-57.7,x,x,x
COc1ccc(C(CNC(=O)c2cccc(S(=O)(=O)N3CCCCC3)c2)N2CCCC2)cc1 (stereo not given),x,10.2,x,x,x
Cc1cc2nnc(SCC(=O)NCC(c3ccccc3)N(C)C)n2c2ccccc12 (stereo not given),-1.5,-14.9,x,56.2,i
CC(C)c1c(C(=O)N/N=C/c2cccc3ccccc23)nnn1-c1nonc1N,-12.7,7.3,x,16.9,i
C=CC[n+]1c(-c2ccc(OC)cc2)csc1NNC(=O)Nc1ccccc1,69.5*,-50.6,-4.1,66.0*,+
COc1cccc(-c2cnc(C(O)c3ccc(OC)c(F)c3)[nH]2)c1 (stereo not given),x,-3.6,x,x,x
C/C(=N\NC(=O)CCC(=O)Nc1ccccc1)c1cccs1,1.1*,3.7,-1.3,-23.7,i
Fc1ccc(-c2nc3c4ccccc4ccn3c2Cc2cccc(Cl)c2)cc1,x,-6.7,x,x,x
Cc1ccc(CN2C(=O)N/C(=C\c3ccc(-c4ccc(C(=O)O)cc4C)o3)C2=O)cc1,87.2*,2.9,x,40.9,+
CC1(C(=O)NS(=O)(=O)c2ccc(Cl)s2)CCN1C(=O)c1ccc(C2CCCCC2)cc1 (stereo not given),x,7.4,x,x,x
C/C(=N\NC(=O)c1ccccc1O)c1cccc(NC(=O)c2ccccc2)c1,4.8,9.3,x,38.1,i
Cc1ccc(Nc2n[nH]c(=S)s2)cc1,x,15.0,x,x,x
O=C1CSC(=S)N1/N=C/c1cc(Br)ccc1O,14.1,x,x,18.4,i
SMILES,eIF4H FP inh,PABP1 MLLE inh,Efa HMGR inh,PHOSPHO1 inh,PABP FP inh
Cc1ccc(-c2nc3c(c(=O)[nH]c(=O)n3Cc3ccccc3)n2C)s1,16.0,x,x,-7.6,i
Cc1cc(C)c2nc(-c3ccccn3)cc(C(=O)NCc3ccco3)c2c1,47.6*,1.1,-4.1,-31.3,+
c1ccc(Cc2nn3c(C4COc5ccccc5O4)nnc3s2)cc1 (stereo not given),-7.7,33.1,-3.6,62.4*,i
N#CC1=C(SCc2ccccc2)NC2=C(C(=O)CCC2)C1c1ccc2c(c1)OCO2 (stereo not given),-1.0,11.1,-4.2,93.4*,i
COc1ccc(-n2c(SC3CCOC3=O)nc3ccccc3c2=O)cc1Cl (stereo not given),3.1,5.4,-2.8,27.8,i
CC(C)(C)c1nnc2sc(SC/C(O)=C(\C#N)c3nc4ccccc4[nH]3)nn2c1=O,7.1,-47.3,-2.3,71.3*,i
O=C(O)c1ccc(Cl)c2c1C1C=CCC1C(c1ccccn1)N2 (stereo not given),99.7*,x,5.0,82.8*,+
OCCn1nc2c3ccccc3nc-2n(-c2ccccc2)c1=S,-5.3,8.6,-5.3,76.4*,i
